Results filed as inconclusive are left out. Values without a mark were called inactive. Calls of active or inactive are those of the source. Calls come from the whole dose curve; as a rule, active = well fitted inhibition curve with a large enough effect; inconclusive = small, poorly fitted or top-dose-only effect; inactive = no such curve, though single readings can be large or run the other way.

This assay is described as follows: qHTS Assay for Lipid Storage Modulators: COS7 Assay against Probe and Analogs. Conditions: COS7 lipid droplet area, BODIPY imaging, 18 h; cells loaded with 400 µM oleic acid. An outline of the steps:
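COS7 cells treated 17-18 h with compound in 5% FBS medium, 0.2% DMSO and 400 microM oleic acid. Fixed cells stained with BODIPY 493/503 and Hoechst; lipid droplets counted from microscope images by visual review and image segmentation.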
In the case of `CCOC(=O)C1CCN(C(=O)C(C)(C)NC(=O)Nc2ccc(CN3CCOCC3)cc2)CC1`, the max response was -3.75%. Regarding `O=C(NC1CCCc2c1cnn2-c1ccc(F)cc1F)c1ccncc1` (centres undefined), the max response is 1.34%.

For the compound `O=C(NC1CCCc2c1cnn2-c1ccc(F)cc1F)C1CCCCC1` (centres undefined), the max response was 3.71%. `O=C(Nc1cccc2nn(-c3ccc(F)cc3)cc12)c1ccccn1`: the max response is 9.12%.

`CCOc1ccc(CCNC(=O)C2=C(C)OCCO2)cc1OCC`: the max response was 10.4%. Same read-out and setting: then `O=C(O)c1cccc(-c2noc(-c3ccccc3F)n2)c1`, with -6.12%; and `CCOC(=O)C1CCN(C(=O)C2(NC(=O)Nc3ccccc3Cl)CC2)CC1`, with -17.2%; and `CCN(CC)C(=O)C1CCN(C(=O)C(C)(C)NC(=O)Nc2ccccc2Cl)CC1`, with -9.22%. On to `CC(C)(C)OC(=O)NCCOCCOCCOc1ccc(-n2ncc3c2CCCC3NC(=O)c2ccccn2)cc1` (centres undefined), for which the Potency was 18.7 µM (active). In the case of `CCOc1ccc(CCNC(=O)c2cc3sccc3n2Cc2ccc(Cl)c(F)c2)cc1OCC`, the Potency is 0.296 µM (active). On the same count and under the same terms, then `CC(NCc1ccc2c(c1)nc(NC(=O)c1ccc(-c3cn[nH]c3)s1)n2CC(C)(C)O)C(C)(C)C` (centres undefined), with 4.69 µM (active). Take `CC(C)(C)OC(=O)NCCOCCOCCOCCn1ncc2c1CCCC2NC(=O)c1ccccn1` (centres undefined): the max response was 0.489%. As to `CCOc1ccc(CCNC(=O)c2ccc(N3N=C(C)CC3=O)cc2)cc1OCC`, the max response is 0.211%. The same measure, in the same setting: then `O=C(NC1CCCc2c1cnn2-c1ccc(F)cc1F)C1CCCCN1` (centres undefined), with -10.9%. As to `CCOc1ccc(CCNC(=O)c2cc3sccc3n2Cc2ccc(-n3cncn3)cc2)cc1OCC`, the Potency was 5.9 µM (active). Consider `CCOc1ccc(CCNC(=O)c2cc3sccc3n2CCN2CCOCC2)cc1OCC`, for which the Potency was 2.96 µM (active).

Take `O=C(NC1CCCc2c1cnn2-c1ccc(F)cc1F)C1CC1` (centres undefined): the max response is 3.35%. Regarding `O=C(c1cc2sccc2n1Cc1ccccc1)N(CCc1ccc(O)c(O)c1)Cc1ccccc1`, the max response is 10.7%. For the compound `CCOc1ccc(CCNC(=O)c2cccs2)cc1OCC`, the max response is -20.6%.

Turning to `Cc1cc(SCc2sc(-c3ccc(C(F)(F)F)cc3)nc2C)ccc1OCC(=O)O`, the max response is 14.2%. Consider `O=C(Nc1cccc2c1cnn2-c1ccc(F)cc1)c1ccccn1`, for which the max response is 3.22%.

On to `CCOC(=O)C1CCN(C(=O)C(C)(C)NC(=O)Nc2ccc(Cl)cc2Cl)CC1`, for which the Potency is 6.62 µM (active).

As to `Cc1ccc(NC(=O)c2ccc(CN3CCN(C)CC3)cc2)cc1Nc1nc(-c2cccnc2)cs1`, the max response was -0.902%. Turning to `CCOc1ccc(CCNC(=O)c2ccc(C3(C(F)(F)F)N=N3)cc2)cc1OCC`, the Potency was 7.43 µM (active). Consider `CCOC(=O)C1CCN(C(=O)C(C)(C)NC(=O)Nc2ccc(N)cc2)CC1`, for which the max response was -5.67%. `CCOc1ccc(CCNC(=O)c2cnon2)cc1OCC`: the max response is 8.92%. Consider `O=C(NCCc1ccc(OCC(F)(F)F)c(OCC(F)(F)F)c1)c1cc2sccc2n1Cc1ccccc1`, for which the Potency is 2.96 µM (active).

Consider `CCOc1cc(F)c(CCNC(=O)c2cc3sccc3n2Cc2ccccc2)cc1OCC`, for which the max response is -106%. For the compound `O=C(NCCc1ccc2c(c1)OCO2)c1cc2sccc2[nH]1`, the max response was 5.04%.

`CCOc1ccc(CCNC(=O)c2ccnn2Cc2cccc(C)c2)cc1OCC`: the Potency is 13.2 µM (active). Regarding `CCOc1ccc(CCNC(=O)c2cc3ccccc3n2Cc2cc(C)cc(C)n2)cc1OCC`, the Potency is 1.48 µM (active). For `O=C(NC1CCCc2c1cnn2-c1ccc(F)cc1F)c1ccccc1` (centres undefined), the Potency was 14.8 µM (active). As to `COc1cc(C)c(Sc2cnc(NC(=O)c3ccc(CNC(C)C(C)(C)C)cc3)s2)cc1C(=O)N1CCN(C(C)=O)CC1` (centres undefined), the max response was -8.98%.

On to `COc1cc(Nc2ncc(F)c(Nc3ccc4c(n3)NC(=O)C(C)(C)O4)n2)cc(OC)c1OC`, for which the max response was -7.73%.

(Values after PubChem BioAssay AID652283 (National Center for Advancing Translational Sciences (NCATS), 2013).)
